Many of the other results were omitted from the sample, so hits are more common in it than they were.
GBA activity up: enhancers of human beta-glucosidase activity in Gaucher fibroblasts; P04062; AID 784; 30,000 tested, 0.44% active; activation, % at 10 µM; L444P Gaucher fibroblasts, 4-MU-glucoside fluorescence, 3 days; in the data active means activation above about 65%;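 further: 0% = vehicle wells and 100% = positive control wells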
Target sequence (P04062 whole entry L483P): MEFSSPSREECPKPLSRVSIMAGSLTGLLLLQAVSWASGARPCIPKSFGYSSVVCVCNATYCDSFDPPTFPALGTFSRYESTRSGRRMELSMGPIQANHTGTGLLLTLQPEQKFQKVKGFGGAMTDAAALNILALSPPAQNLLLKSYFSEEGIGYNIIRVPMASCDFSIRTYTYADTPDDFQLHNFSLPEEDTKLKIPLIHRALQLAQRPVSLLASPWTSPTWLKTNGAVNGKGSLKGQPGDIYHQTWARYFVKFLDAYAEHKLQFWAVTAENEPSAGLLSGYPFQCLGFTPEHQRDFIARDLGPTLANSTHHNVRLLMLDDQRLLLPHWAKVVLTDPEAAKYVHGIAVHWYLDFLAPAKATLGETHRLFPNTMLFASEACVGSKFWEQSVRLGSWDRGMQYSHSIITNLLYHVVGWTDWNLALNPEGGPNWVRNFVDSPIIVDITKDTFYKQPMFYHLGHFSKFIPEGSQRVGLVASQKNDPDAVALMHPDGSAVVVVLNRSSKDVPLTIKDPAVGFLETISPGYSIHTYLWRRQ
* hit, by the source's call.

For CCCCN1C(=O)c2ccc(C(=O)NC3=NCCS3)cc2C1=O the results were GBA activity up -48.
For COc1ccc(-c2cc(=O)n(-c3nc4ccccc4[nH]3)[nH]2)cc1 the results were GBA activity up -82.
For O=C(CCn1c(=S)[nH]c2cc3c(cc2c1=O)OCO3)NCCN1CCCC1 the results were GBA activity up 2.
Cc1ccc(OCC(=O)Nc2cccc(-c3nnc(-c4ccccc4)o3)c2)cc1 was read as GBA activity up 9.
`Cc1ccc(S(=O)(=O)c2cc3c(=O)n4ccccc4nc3n(CC3CCCO3)c2=N)cc1` (configuration not stated) gave GBA activity up -4.
Screening O=C(CCCNS(=O)(=O)c1cccc2nsnc12)NCc1ccc(Cl)cc1 returned GBA activity up -36.
Screening COc1cc2c(C(=O)NCCCN3CCN(c4cccc(Cl)c4)CC3)cn(C)c(=O)c2cc1OC returned GBA activity up 85*.
COc1ccc(C(=O)N2CCC(C(=O)NCc3ccccn3)CC2)cc1 was read as GBA activity up -14.
Screening CCCCn1c2nc3ccccc3nc2c2c(=O)n(C(C)CC)cnc21 (configuration not stated) returned GBA activity up 34.
For Cc1cccn2c(=O)c(C=Nc3ccc(Cl)cc3)c(NCCO)nc12 the results were GBA activity up 68*.
COc1ccc(-c2nnc3ccc(SCC(=O)N4CCN(c5ccccc5)CC4)nn23)cc1OC was read as GBA activity up -10.
Screening COc1ccc(S(=O)(=O)N(CC(=O)N2CCN(C)CC2)c2ccccc2)cc1OC returned GBA activity up -48.
Screening COc1ccc(CNC(=O)CCCNS(=O)(=O)c2cccc3nonc23)cc1 returned GBA activity up 183*.
`CCc1ccc(NC(=O)Cn2c(SC)nc3ccccc32)cc1` gave GBA activity up 82*.
Screening COc1ccc(CNC(=O)CN(CC2CCCO2)C(=O)CNS(=O)(=O)c2ccc(C)cc2)cc1 (configuration not stated) returned GBA activity up 76*.
O=C(c1ccccc1)c1nc[nH]c1C(=O)Nc1ccccc1 was read as GBA activity up 7.
For CCCNS(=O)(=O)c1ccc(C(=O)NCC2CCCO2)cc1 (configuration not stated) the results were GBA activity up -30.
O=C(CCS(=O)(=O)c1cccc2nonc12)N1CCCc2ccccc21 was read as GBA activity up 72*.
`COC(=O)c1cn(NC(=O)c2ccncc2)c(=O)c2ccccc12` gave GBA activity up 74*.
O=C(NCc1n[nH]c(=S)n1-c1ccccc1)c1ccco1 was read as GBA activity up 32.
Screening CCOC(=O)COc1ccc(-c2nnc(-c3ccccc3)o2)cc1 returned GBA activity up 78*.
`Cc1cccc2cc(CN(Cc3ccccc3)C(=O)N(C)C)c(=O)[nH]c12` gave GBA activity up -8.
Nc1nc(-c2ccc(Cl)cc2)nn1C(=O)c1cccnc1 was read as GBA activity up 15.
`Cc1ccc2c(c1)C1C=CCC1C(C(=O)O)N2` (configuration not stated) gave GBA activity up 10.
Screening CCOC(=O)c1oc2c(C)c(O)ccc2c(=O)c1-c1nncn1-c1ccccc1 returned GBA activity up 84*.
Screening O=C(Nc1ccccc1-c1ccccc1)C1CCCN(c2ncccn2)C1 (configuration not stated) returned GBA activity up -16.
`COc1cc(C(c2nnnn2C(C)(C)C)N2CCN(C)CC2)cc(OC)c1OC` (configuration not stated) gave GBA activity up 25.
`O=C(NCCCn1ccnc1)Nc1ccc(Cl)cc1` gave GBA activity up 122*.
`Cc1ccc2c(c1)C1OCCC1C1N2C(=O)C2C(C(=O)O)C3C=CC21O3` (configuration not stated) gave GBA activity up -46.
`CCOC(=O)CN(C(=O)CSc1nnc(COc2ccc(OC)cc2)n1C)c1ccccc1` gave GBA activity up -13.
COC(=O)CN1C(=O)C2(OCCCO2)c2cc(Br)ccc21 was read as GBA activity up 139*.
`CCNC(=O)c1cc2c(=O)n3cccc(C)c3nc2n1C` gave GBA activity up -18.
Screening CC1CN(S(=O)(=O)c2ccc(NC(=O)CCN3C(=O)c4ccccc4C3=O)cc2)CC(C)O1 (configuration not stated) returned GBA activity up -39.
`N#Cc1cc2c(=O)n3ccccc3nc2n(CCCn2ccnc2)c1=N` gave GBA activity up -14.
For CC1=C(C(N)=O)C(c2cccnc2)n2nc(-c3cccc(C)c3)nc2N1 (configuration not stated) the results were GBA activity up 27.
C=CCOc1cccc(C2/C(=C(/O)c3ccccc3)C(=O)C(=O)N2CCCN2CCOCC2)c1 (configuration not stated) was read as GBA activity up -18.
For O=C(c1ccc(F)cc1)N1CCN(Cc2ccccc2Br)CC1 the results were GBA activity up -17.
Screening COc1ccc(-n2c3c(cc(C(=O)N4CCCCC4)c2=O)C(=O)CC(C)(C)C3)cc1 returned GBA activity up -4.
For CCN=C1SC(CC(=O)Nc2ccccc2)C(=O)N1CC (configuration not stated) the results were GBA activity up 6.
For O=S1(=O)C=C(Sc2nnc(-c3ccccc3)o2)c2ccccc21 the results were GBA activity up -30.
`COc1cccc(-c2n[nH]c(=S)n2Cc2ccco2)c1OC` gave GBA activity up 6.
Screening O=C(CCS(=O)(=O)c1cccc2nonc12)NCCc1ccccc1 returned GBA activity up -8.
CCn1c(O)c(C=NCCN2CCOCC2)sc1=S was read as GBA activity up 4.
Screening O=C1COc2ccc(C(=O)CSc3nnc(Cc4cccs4)n3-c3ccccc3)cc2N1 returned GBA activity up -38.
`CCOC(=O)c1[nH]c2ccc(OC)cc2c1N=CN(C)C` gave GBA activity up -13.
c1ccc(-c2nc(NC3CC3)nc(-n3ccnc3)n2)cc1 was read as GBA activity up -33.
Screening COc1cccc(CNC(=O)c2ccc3nc[nH]c3c2)c1 returned GBA activity up -3.
Screening FC(F)(F)c1cc(-c2ccco2)nc(NCc2ccco2)n1 returned GBA activity up 6.
Cc1ccc(C)n1-c1ccc(C(=O)NCC2CCCO2)cc1 (configuration not stated) was read as GBA activity up 93*.
COc1ccc(Cl)cc1C(=O)Nn1cnc2ccccc2c1=O was read as GBA activity up -15.
`O=S(=O)(Nc1ncccc1O)c1ccc(Cl)cc1` gave GBA activity up 8.
For Cc1sc2nc3c(C(=O)N4CCN(c5ncccn5)CC4)cccn3c(=O)c2c1C the results were GBA activity up -59.
CCCCN1C(=O)C2C(C(=O)Nc3cccc(OC)c3)C3C=CC2(O3)C1C(=O)NC1CCCCC1C (configuration not stated) was read as GBA activity up -3.
Screening CCCC(=O)n1nc(-c2ccc(OC)cc2)nc1N returned GBA activity up 21.
`N#CN(CC(N)=O)c1nc(N2CCCCC2)nc(N2CCCCC2)n1` gave GBA activity up -1.
Screening COc1ccc(CNC(=O)CN(CC2CCCO2)C(=O)CNS(=O)(=O)c2ccccc2)cc1 (configuration not stated) returned GBA activity up -7.
`O=C(N1CCOCC1)N1CCN(c2ccccn2)CC1` gave GBA activity up 15.
For Cc1ccc(NC(=O)CN(C)S(=O)(=O)c2cccc3nsnc23)cc1C the results were GBA activity up -47.
Screening Cc1cc(/N=C/C=C2\N(C)c3ccccc3C2(C)C)n(CCC#N)n1 returned GBA activity up -4.
Cc1cccc(CN2CCN(CC(=O)O)C2=O)c1 was read as GBA activity up 12.
O=C1CSc2ccccc2N1Cc1ccc(F)cc1 was read as GBA activity up 37.
CC1CCN(C(=S)c2ccccc2O)CC1 was read as GBA activity up -22.
